How the values were obtained:
Settings in all cases: concentration: 1 μM, replicates: in singlicate; n = 1
MRCKA = system: MRCKA
MRCKB = system: T1, MRCKB
T1 construct: gene CDC42BPB

MST1R = system: MST1R
MST1 = system: T2, MST1
T2 construct: gene STK4

MST2 = system: T3, MST2
T3 construct: gene STK3

MST3 = system: T4, MST3
T4 construct: gene STK24

MST4 = system: MST4
MTOR = system: MTOR
MUSK = system: MUSK
MYLK2 = system: MYLK2
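Further: KINOMEscan kinase panel screen.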

SMILES	%Inh (MRCKA) [%]	%Inh (MRCKB) [%]	%Inh (MST1R) [%]	%Inh (MST1) [%]	%Inh (MST2) [%]	%Inh (MST3) [%]	%Inh (MST4) [%]	%Inh (MTOR) [%]	%Inh (MUSK) [%]	%Inh (MYLK2) [%]
Fc1ccc(-c2ncn(CCCNCc3ccccc3)c2-c2ccncc2)cc1	0	18	18	2	39	11	0	11	9	0
CN1c2ccc(-c3ccc(C(=O)NCCO)cc3)cc2-c2[nH]ncc2S1(=O)=O	0	5	0	5	35	10	0	23	0	0
Clc1cccc(-c2nc(Nc3ccncc3)c3ccccc3n2)c1 [GW873004]	3	42	0	27	45	9	0	36	0	0
CSc1ccc(NC2=C(c3ccccc3Cl)C(=O)NC2=O)cc1 [SB-342411]	0	0	27	6	0	0	8	13	0	8
Nc1nc(-c2ccc3c(N)n[nH]c3c2)cc(N2CCC[C@@H](C(=O)Nc3ccccc3)C2)n1.O=C(O)C(F)(F)F.O=C(O)C(F)(F)F [GSK2288359]	2	0	14	0	30	0	0	15	4	5
CC(C)N1CCC(n2cnc(-c3ccc(F)cc3)c2-c2ccnc(N)n2)CC1 [SB-223132]	18	0	0	0	0	29	0	27	0	6
FC(F)(F)c1cc(Nc2nccc(-c3c(-c4ccc(Cl)cc4)nn4ncccc34)n2)ccc1Cl [GW829351]	0	9	0	0	3	0	0	0	0	0
c1ccc(-c2ccc3c(-c4ccnc(Nc5ccc6c(c5)OCCO6)n4)cnn3n2)cc1 [GW818941]	11	6	41	23	4	1	0	17	16	27

Source: paper PMC5540273 (PLoS ONE, 2017)
